# Assay results from PubChem BioAssay (Tox21).
# A number with no mark means an inactive call. Records with an inconclusive call do not appear. Entries that show only a call come without a potency. Active and inactive are the calls of the source. The call rests on the fitted dose curve; in most records, active means well fitted curve in the direction sought with a large enough effect in the repeat runs; inconclusive means weak or mixed curves; inactive means no such curve, though single readings can be large; an effect the other way counts as inactive or inconclusive.
# How the values were obtained:
# [1] = A CellTox Green Cytotoxicity Assay to monitor cytotoxicity in HEK293 cells - 40 hour (AID 1224871); further: nearly all actives have a fitted effect of over 45% in size
# Procedure, shortened: (§1)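 HEK293 cells, 600/well, were preincubated 5 hours and then exposed to compounds at 37 C for up to 40 hours. A cell-impermeant cyanine dye staining dead-cell DNA was read by fluorescence at 0, 8, 16, 24, 32 and 40 h time points.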
# [2] = qHTS RealTime-Glo MT Cell Viability Assay in HEK293 cells - 16 hour (AID 1224872); further: top concentration of the series differs between compounds; nearly all actives have a fitted effect of over 50% in size
# Procedure, shortened: (§2)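 Nonlytic real-time viability readout: viable cells convert prosubstrate to NanoLuc substrate, giving luminescence proportional to live cell number. HEK293, 600 cells/well, compound added after 5 h, continuous culture at 37 C.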
# [3] = qHTS RealTime-Glo MT Cell Viability Assay in HepG2 cells - 8 hour (AID 1224873); further: nearly all actives have a fitted effect of over 55% in size
# Procedure, shortened: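 HepG2 cells mixed with RealTime-Glo MT reagents (NanoLuc plus cell-permeant prosubstrate) were seeded at 600 cells/well, incubated 5 h at 37 C/5% CO2, then pinned with compounds in DMSO; nonlytic luminescence tracked viability during 40 h treatment.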
# [4] = qHTS RealTime-Glo MT Cell Viability Assay in HEK293 cells - 40 hour (AID 1224874); settings: RealTime-Glo luminescence; max response: active compounds read low; further: nearly all actives have a fitted effect of over 50% in size
# Procedure, shortened: (§3)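 600 cells/well were plated with the nonlytic NanoLuc/prosubstrate reagent, pre-incubated 5 h, then given 23 nL of compound in DMSO. Incubation at 37 C for 40 h, with luminescence from viable-cell-reduced substrate read repeatedly from 0 h.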
# [5] = A CellTox Green Cytotoxicity Assay to monitor cytotoxicity in HEK293 cells - 24 hour (AID 1224875); further: series mostly up to about 77 µM; nearly all actives have a fitted effect of over 45% in size
# Procedure, shortened: as §1
# [6] = A CellTox Green Cytotoxicity Assay to monitor cytotoxicity in HepG2 cells - 16 hour (AID 1224876); further: nearly all actives have a fitted effect of over 45% in size; further: potency means the concentration at half of the fitted maximal effect
# Procedure, shortened: (§4)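 HepG2 cells, 600/well, preincubated 5 h with CellTox Green dye, then exposed to Tox21 compounds in DMSO at 37 C for up to 40 h. Dead-cell DNA fluorescence read at the indicated time point.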
# [7] = qHTS RealTime-Glo MT Cell Viability Assay in HepG2 cells - 32 hour (AID 1224877); further: nearly all actives have a fitted effect of over 55% in size
# Procedure, shortened: (§5)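 Luminescence read-out: viable HepG2 cells reduce a prosubstrate to a NanoLuc substrate, giving a signal proportional to live cell number. Reads taken at 0, 8, 16, 24, 32 and 40 h of compound exposure at 37 C.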
# [8] = A CellTox Green Cytotoxicity Assay to monitor cytotoxicity in HepG2 cells - 24 hour (AID 1224878); further: nearly all actives have a fitted effect of over 45% in size
# Procedure, shortened: as §4
# [9] = A CellTox Green Cytotoxicity Assay to monitor cytotoxicity in HepG2 cells - 40 hour (AID 1224879); further: nearly all actives have a fitted effect of over 40% in size
# Procedure, shortened: as §4
# [10] = qHTS RealTime-Glo MT Cell Viability Assay in HEK293 cells - 0 hour (AID 1224880)
# Procedure, shortened: as §3
# [11] = A CellTox Green Cytotoxicity Assay to monitor cytotoxicity in HEK293 cells - 32 hour (AID 1224881); further: nearly all actives have a fitted effect of over 40% in size
# Procedure, shortened: as §1
# [12] = A CellTox Green Cytotoxicity Assay to monitor cytotoxicity in HepG2 cells - 0 hour (AID 1224882); further: nearly all actives have a fitted effect of over 35% in size
# Procedure, shortened: as §4
# [13] = A CellTox Green Cytotoxicity Assay to monitor cytotoxicity in HepG2 cells - 32 hour (AID 1224883); further: nearly all actives have a fitted effect of over 50% in size
# Procedure, shortened: as §4
# [14] = A CellTox Green Cytotoxicity Assay to monitor cytotoxicity in HEK293 cells - 8 hour (AID 1224884); further: nearly all actives have a fitted effect of over 35% in size
# Procedure, shortened: as §1
# [15] = qHTS RealTime-Glo MT Cell Viability Assay in HepG2 cells - 16 hour (AID 1224885); further: nearly all actives have a fitted effect of over 50% in size
# Procedure, shortened: as §5
# [16] = qHTS RealTime-Glo MT Cell Viability Assay in HEK293 cells - 24 hour (AID 1224886)
# Procedure, shortened: as §2
# [17] = qHTS RealTime-Glo MT Cell Viability Assay in HEK293 cells - 8 hour (AID 1224887)
# Procedure, shortened: as §3
# [18] = A CellTox Green Cytotoxicity Assay to monitor cytotoxicity in HEK293 cells - 16 hour (AID 1224888); further: nearly all actives have a fitted effect of over 35% in size
# Procedure, shortened: as §1
# [19] = qHTS RealTime-Glo MT Cell Viability Assay in HepG2 cells - 0 hour (AID 1224889); further: nearly all actives have a fitted effect of over 50% in size
# Procedure, shortened: as §5
# [20] = A CellTox Green Cytotoxicity Assay to monitor cytotoxicity in HepG2 cells - 8 hour (AID 1224890); further: nearly all actives have a fitted effect of over 45% in size
# Procedure, shortened: as §4
SMILES,Potency [1],Potency [2],Potency [3],max response [4] [%],Potency [5],Potency [6],Potency [7],Potency [8],Potency [9],outcome [10],Potency [11],outcome [12],Potency [13],Potency [14],Potency [15],Potency [16],Potency [17],Potency [18],Potency [19],Potency [20]
O=C1OC(=O)C2C1C1(Cl)C(Cl)=C(Cl)C2(Cl)C1(Cl)Cl (stereo not given),inactive,inactive,inactive,-0.525,inactive,inactive,inactive,inactive,inactive,inactive,inactive,inactive,inactive,inactive,inactive,inactive,inactive,inactive,inactive,inactive
CCN(CC)C(C)C(=O)c1ccccc1 (stereo not given),inactive,inactive,inactive,2.31,inactive,inactive,inactive,inactive,inactive,inactive,inactive,inactive,inactive,inactive,inactive,inactive,inactive,inactive,inactive,inactive
Cc1nnc2n1-c1sc(CCC(=O)N3CCOCC3)cc1C(c1ccccc1Cl)=NC2,inactive,inactive,inactive,-16.7,inactive,inactive,inactive,inactive,inactive,inactive,inactive,inactive,inactive,inactive,inactive,inactive,inactive,inactive,inactive,inactive
COc1cc(OC)nc(Sc2cccc(Cl)c2C(=O)O)n1,inactive,inactive,inactive,16.2,inactive,inactive,inactive,inactive,inactive,inactive,inactive,inactive,inactive,inactive,inactive,inactive,inactive,inactive,inactive,inactive
C[N+](C)=CCl,inactive,inactive,inactive,17.5,inactive,inactive,inactive,inactive,inactive,inactive,inactive,inactive,inactive,inactive,inactive,inactive,inactive,inactive,inactive,inactive
CNC(=O)O/N=C(\C)SC,inactive,inactive,inactive,14.5,inactive,0.219 µM (active),inactive,inactive,inactive,inactive,inactive,inactive,inactive,inactive,inactive,inactive,inactive,inactive,inactive,inactive
[O]=[Cd],inactive,inactive,inactive,15.5,inactive,inactive,inactive,inactive,inactive,inactive,inactive,inactive,inactive,inactive,inactive,inactive,inactive,inactive,inactive,inactive
O=C(O)C(Br)CBr (stereo not given),inactive,inactive,inactive,26,inactive,inactive,inactive,inactive,inactive,inactive,inactive,inactive,inactive,inactive,inactive,inactive,inactive,inactive,inactive,inactive
O=C(Oc1ccc(Br)cc1)N1CCN2CCC1CC2,inactive,inactive,inactive,-0.781,inactive,inactive,inactive,inactive,inactive,inactive,inactive,inactive,inactive,inactive,inactive,inactive,inactive,inactive,inactive,inactive
Cc1cc(C)nc(Nc2ccccc2)n1,inactive,inactive,inactive,-2.72,inactive,inactive,inactive,inactive,inactive,inactive,inactive,inactive,inactive,inactive,inactive,inactive,inactive,inactive,inactive,inactive
C[C@]12CC[C@H]3[C@@H](CC=C4C[C@@H](O)CC[C@@]43C)[C@@H]1CC[C@@H]2O,inactive,inactive,inactive,8.6,inactive,inactive,inactive,inactive,inactive,inactive,inactive,inactive,inactive,inactive,inactive,inactive,inactive,inactive,inactive,inactive
CCOP(=O)(OCC)OP(=O)(OCC)OCC,inactive,inactive,inactive,5.24,inactive,inactive,inactive,inactive,inactive,inactive,inactive,inactive,inactive,inactive,inactive,inactive,inactive,inactive,inactive,inactive
CC1=NNC(=O)N(/N=C/c2cccnc2)C1,inactive,inactive,inactive,3.94,inactive,inactive,inactive,inactive,inactive,inactive,inactive,inactive,inactive,inactive,inactive,inactive,inactive,inactive,inactive,inactive
